# Measured values as given in the supplement of paper PMC6555819.
# Key:
# Experiment in all cases: PBM binding z-score (relative to random genomic background probes); higher = stronger binding; sequences stand for … in GC…GCGATTGACAGCGTAGAATGAAGG
# [1] = system: FXR:RXRa (NR concentration 270 nM, RXRa partner concentration 90 nM)
# Outline: (§1)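 For binding z-scores, the reference was random background probes on custom Agilent 4×180K protein-binding microarrays. These arrays were incubated 1 h with ligand-free nuclear receptor dimers in PBS pH 7.4, 2% milk, 0.02% Triton X-100, 1 mM DTT, 0.2 mg/mL BSA and 0.4 mg/ml salmon testes DNA. Fluorescence was scanned after antibody detection of each partner (one per run) and regression-normalized.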
# [2] = system: LXRa:RXRa (NR concentration 270 nM, RXRa partner concentration 90 nM)
# Outline: as §1
# [3] = system: LXRa homodimer (NR concentration 270 nM)
# Outline: as §1
# [4] = system: LXRb:RXRa (NR concentration 270 nM, RXRa partner concentration 90 nM)
# Outline: as §1
# [5] = system: LXRb homodimer (NR concentration 270 nM)
# Outline: as §1
# [6] = system: PPARa:RXRa (NR concentration 270 nM, RXRa partner concentration 90 nM)
# Outline: as §1
# [7] = system: PPARg:RXRa (NR concentration 180 nM, RXRa partner concentration 90 nM)
# Outline: as §1
# [8] = system: PPARg:RXRa 270nM:90nM, anti-RXR (NR concentration 270 nM, RXRa partner concentration 90 nM)
# Outline: as §1
# [9] = system: PPARg:RXRa 30nM:10nM, anti-RXR (NR concentration 30 nM, RXRa partner concentration 10 nM)
# Outline: as §1
# [10] = system: PPARg:RXRa 90nM:30nM, anti-RXR (NR concentration 90 nM, RXRa partner concentration 30 nM)
# Outline: as §1
# [11] = system: PPARg:RXRa DBDmut IVT, anti-RXR (DBD mutation: RXRa K156A/R161A, NR concentration 270 nM, RXRa partner concentration 90 nM)
# Outline: as §1
# [12] = system: PPARg:RXRa IVT, anti-PPARg (NR concentration 270 nM, RXRa partner concentration 90 nM)
# Outline: as §1
# [13] = system: PPARg DBDmut:RXRa IVT, anti-PPARg (DBD mutation: PPARg1 K132A/R137A, NR concentration 270 nM, RXRa partner concentration 90 nM)
# Outline: as §1
# [14] = system: PPARg DBDmut IVT, anti-PPARg (DBD mutation: PPARg1 K132A/R137A, NR concentration 270 nM)
# Outline: as §1
# [15] = system: PPARg homodimer (NR concentration 180 nM)
# Outline: as §1
# [16] = system: PXR:RXRa (NR concentration 270 nM, RXRa partner concentration 90 nM)
# Outline: as §1
# [17] = system: PXR homodimer (NR concentration 270 nM)
# Outline: as §1
# [18] = system: RARa:RXR (NR concentration 270 nM, RXRa partner concentration 90 nM)
# Outline: as §1
# [19] = system: RARa homodimer (NR concentration 270 nM)
# Outline: as §1
# [20] = system: RARb:RXRa (NR concentration 270 nM, RXRa partner concentration 90 nM)
# Outline: as §1
Sequence,PBM binding z-score [1],PBM binding z-score [2],PBM binding z-score [3],PBM binding z-score [4],PBM binding z-score [5],PBM binding z-score [6],PBM binding z-score [7],PBM binding z-score [8],PBM binding z-score [9],PBM binding z-score [10],PBM binding z-score [11],PBM binding z-score [12],PBM binding z-score [13],PBM binding z-score [14],PBM binding z-score [15],PBM binding z-score [16],PBM binding z-score [17],PBM binding z-score [18],PBM binding z-score [19],PBM binding z-score [20]
ACTTACGGGTCAACGAGGTTATATCACGCGTATA,6.93,5.07,1.5,4.54,1.09,5.82,5.28,4.92,2.11,3.79,2.95,3.92,0.992,1.71,2.52,5.03,3.3,4.76,0.919,4.28
GCTGCTAGGTCAGGTCGGTCAGCTAACGGGTACG,1.34,1.02,0.025,0.546,-0.437,1.77,0.669,1.4,-0.193,0.397,2.59,2.88,-0.904,-0.563,0.777,0.726,-0.37,1.37,-0.616,3.88
AGAACGGGGGCACGCTGAGTTGATAGCAGAGTAG,2.62,2.67,0.116,4.87,6.59,4.42,4.48,4.86,2.39,4.05,4.63,6.15,9.13,9.69,2.35,3.72,1.03,2.98,0.451,3.1
AGAATGAGCTTAAGATCAGGGAAACAGAATACAT,-0.576,-0.745,-0.372,-0.637,-0.597,-0.434,0.541,-0.0832,0.137,0.036,-0.826,-0.493,0.133,0.568,-0.142,-0.393,-0.0876,0.0208,-0.0937,-0.502
TGAATGAGGTTATAAGATCAGAGAACGTTGCAAA,1.28,1.23,-0.332,0.897,-0.296,2.62,1.45,1.83,1.04,1.35,0.837,1.71,0.635,0.498,0.196,0.687,-0.71,1.18,-0.143,0.975
ACCAGTTGGTCAGCTGAGGTCACACACAATTCGG,4.09,3.33,2.22,3.21,0.296,3.54,1.58,2.14,0.389,1.17,1.19,2.26,0.45,-0.406,2.59,5.42,2.07,4.41,0.742,3.71
CAGCCTAGGTCAGGGCCAGGATAGGAGGAACGTT,1.84,0.87,-0.49,0.522,-1.06,2.04,0.835,1.15,-0.0382,0.556,1.16,1.82,-0.747,-1.27,0.00488,0.262,-0.967,0.879,-0.655,3.49
